The results in this text go back to the supplement of paper PMC6555819.

Assay in all cases: PBM binding z-score (relative to random genomic background probes); higher = stronger binding; sequences stand for … in GC…GCGATTGACAGCGTAGAATGAAGG
Assay [1] concerns FXR:RXRa (NR concentration 270 nM, RXRa partner concentration 90 nM). The method in brief:
(§1)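 Custom Agilent 4×180K protein-binding microarrays carried double-stranded probes. Their 34-nt variable regions held direct-repeat seeds, single-nucleotide variants, half-site ablations and random human genomic background sequences. Arrays were incubated 1 h with ligand-free nuclear receptor dimers in PBS pH 7.4, 2% milk, 0.02% Triton X-100, 1 mM DTT, 0.2 mg/mL BSA and 0.4 mg/ml salmon testes DNA. Antibodies against each partner (one per run) detected binding, and scanned fluorescence was regression-normalized. Binding z-scores use random background probes as reference.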

In assay [2] the test system is LXRa:RXRa (NR concentration 270 nM, RXRa partner concentration 90 nM). The method in brief:
as §1

The subject of assay [3] is LXRa homodimer (NR concentration 270 nM). The method in brief:
as §1

Assay [4] deals with LXRb:RXRa (NR concentration 270 nM, RXRa partner concentration 90 nM). The method in brief:
as §1

The subject of assay [5] is LXRb homodimer (NR concentration 270 nM). The method in brief: as §1
Assay [6] relates to PPARa:RXRa (NR concentration 270 nM, RXRa partner concentration 90 nM). The method in brief: as §1
Assay [7] deals with PPARg:RXRa (NR concentration 180 nM, RXRa partner concentration 90 nM). The method in brief:
as §1

For assay [8], the system named is PPARg:RXRa 270nM:90nM, anti-RXR (NR concentration 270 nM, RXRa partner concentration 90 nM). The method in brief:
as §1

Assay [9] relates to PPARg:RXRa 30nM:10nM, anti-RXR (NR concentration 30 nM, RXRa partner concentration 10 nM). The method in brief: as §1
The test system of assay [10] is PPARg:RXRa 90nM:30nM, anti-RXR (NR concentration 90 nM, RXRa partner concentration 30 nM). The method in brief: as §1
The subject of assay [11] is PPARg:RXRa DBDmut IVT, anti-RXR (DBD mutation: RXRa K156A/R161A, NR concentration 270 nM, RXRa partner concentration 90 nM). The method in brief:
as §1

Assay [12] relates to PPARg:RXRa IVT, anti-PPARg (NR concentration 270 nM, RXRa partner concentration 90 nM). The method in brief: as §1
Assay [13] concerns PPARg DBDmut:RXRa IVT, anti-PPARg (DBD mutation: PPARg1 K132A/R137A, NR concentration 270 nM, RXRa partner concentration 90 nM). The method in brief:
as §1

In assay [14] the test system is PPARg DBDmut IVT, anti-PPARg (DBD mutation: PPARg1 K132A/R137A, NR concentration 270 nM). The method in brief:
as §1

For assay [15], the system named is PPARg homodimer (NR concentration 180 nM). The method in brief: as §1
Assay [16] relates to PXR:RXRa (NR concentration 270 nM, RXRa partner concentration 90 nM). The method in brief:
as §1

Assay [17] has as its system PXR homodimer (NR concentration 270 nM). The method in brief:
as §1

The subject of assay [18] is RARa:RXR (NR concentration 270 nM, RXRa partner concentration 90 nM). The method in brief: as §1
Assay [19] has as its system RARa homodimer (NR concentration 270 nM). The method in brief: as §1
Assay [20] concerns RARb:RXRa (NR concentration 270 nM, RXRa partner concentration 90 nM). The method in brief: as §1

As for TCTTGTAGAGCAATAGAGGTTAAGAAAGTGCGCT, the PBM binding z-score in assay [1] was 0.316; in assay [2], 2.34; in [3] it was 0.104; in assay [4], 1.18; in assay [5], -0.745; in assay [6], 1.92. Besides, the PBM binding z-score in [7] is 0.157; in assay [8] it was 1.31; in assay [9], 1.69; in assay [10] it was 1.55; in [11] it was 1.71; in assay [12], 1.36. In addition, the PBM binding z-score in assay [13] is -0.0371; in [14], 0.131; in assay [15], -0.051; in assay [16], 2.73; in assay [17], -0.322; in assay [18], 1.25. In addition, the values for the PBM binding z-score in assay [19] and in [20] were -0.851 and 0.425, respectively.

With CGTCCAAGGTCGGCAGGTCAGTGAAAGCGACGTG, the PBM binding z-score in assay [1] was 1.48; in assay [2], 0.7; in assay [3], -0.723; in assay [4], 0.338; in assay [5], -1.39; in assay [6], 1.95. In addition, the PBM binding z-score in assay [7] is -0.15; in assay [8] it was 0.764; in assay [9], -0.459; in assay [10] it was -0.168; in assay [11], -0.305; in assay [12], 0.214. Besides, the PBM binding z-score in assay [13] was -0.718; in assay [14], -1.66; in assay [15], 0.288; in assay [16], 1.23; in [17], -0.703; in assay [18], 1.88. In addition, the values for the PBM binding z-score in assay [19] and in [20] were -0.686 and 3.17, respectively.

Turning to GCGACTGGGGCAAATCAGGTTACCATAAGGTTGG, the PBM binding z-score in [1] was 0.683; in [2], 0.358; in assay [3], -0.1; in [4], 0.749; in [5], -0.654; in assay [6], 1.73. Further, the PBM binding z-score in assay [7] is 1.28; in assay [8] it was 1.07; in [9] it was -0.18; in assay [10] it was 0.553; in [11], 4.37; in assay [12] it was 3.69. In addition, the PBM binding z-score in assay [13] is -0.276; in [14] it was -0.972; in [15] it was 0.782; in assay [16], 1.1; in assay [17] it was -0.422; in [18] it was 0.759. Besides, the results for the PBM binding z-score in [19] and in assay [20] were -0.444 and 1.14, respectively.

Consider CCTAGCAGGTCAGGGTCACTCAAGCATTTCGCTT, for which the PBM binding z-score is 4.58 in assay [1]; 3.54 in assay [2]; 0.113 in assay [3]; 3.41 in assay [4]; -0.723 in assay [5]; 4.61 in assay [6]. Moreover, the PBM binding z-score in assay [7] worked out at 3.59; in [8] it was 4.22; in assay [9], 1.09; in assay [10], 3.27; in [11] it was 3.35; in [12] it was 4. In addition, the PBM binding z-score in [13] was -0.304; in [14], -1.12; in assay [15] it was 2.56; in [16], 3.91; in assay [17], 0.115; in assay [18], 4.5. For the same sequence, the results for the PBM binding z-score in assay [19] and in [20] were 0.487 and 4.2, respectively.

Take AGAACGTGGGCAATGAGTTGATAGCACGGGTGGC: the PBM binding z-score in assay [1] is -0.669; in assay [2] it was -0.786; in assay [3] it was -0.475; in [4], -1.07; in assay [5], -0.973; in assay [6], -0.601. The PBM binding z-score in assay [7] is 0.723; in assay [8] it was -0.543; in assay [9] it was -0.342; in assay [10], -0.679; in assay [11] it was -0.374; in assay [12], -0.0857. Besides, the PBM binding z-score in [13] is -0.361; in [14] it was -0.494; in assay [15] it was -0.516; in [16] it was -0.399; in [17], -0.204; in [18], -0.5. Further, the values for the PBM binding z-score in [19] and in [20] were -0.521 and -0.261, respectively.

Turning to CCTTACGGGTTACTGACAGGTTATAGCATTTGGA, the PBM binding z-score in assay [1] was 0.701; in [2], 2.51; in [3] it was 0.282; in assay [4] it was 1.34; in assay [5] it was -0.567; in assay [6], 1.78. Besides, the PBM binding z-score was 0.373 in [7]; 1.24 in [8]; 0.114 in [9]; 0.535 in assay [10]; 1.04 in [11]; 0.57 in [12]. For the same sequence, the PBM binding z-score in [13] is -0.172; in assay [14], -0.367; in [15], 1.21; in assay [16], 0.825; in assay [17], 0.22; in assay [18], 1.51. The PBM binding z-score in assay [19] worked out at 0.545; in assay [20] it was 0.924.

Consider CGAACGATGGCATGAGTTGATAGCAAATGCCGAT, for which the PBM binding z-score in [1] is -0.377; in [2], -0.686; in assay [3] it was -0.408; in assay [4], -0.556; in assay [5] it was -0.839; in [6], -0.496. Besides, the PBM binding z-score in [7] was 0.77; in assay [8], 0.203; in assay [9] it was 0.0969; in assay [10], -0.044; in assay [11], -0.534; in assay [12], -0.676. For the same sequence, the PBM binding z-score in assay [13] was -0.379; in assay [14] it was -0.0268; in [15], 0.126; in assay [16], -0.184; in assay [17], -0.0321; in assay [18] it was -0.0116. For the same sequence, the PBM binding z-score in assay [19] was -0.0736; in [20], -0.391.
